The values below come from PubChem BioAssay (NCI).

This is part of a sample that, as a whole, favours compounds with a hit. Of some 83,000 tested, about 20% had one in any assay.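 Values shown are percent growth following 48 h exposure of cells in 96-well plates to a single concentration of compound; below 10 was considered active.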 Unmarked numbers belong to inactive results. Activity calls are given as the source filed them.

The test concerns DU-145 prostate. Briefly: NCI-60 one-dose screen, 48 h (100 = growth as untreated, 0 = no growth, -100 = all killed). To be noted: 10 µM unless noted.
Regarding `NC1=NC(c2cccc(Br)c2)c2sc3ccc(Cl)cc3c2N1` (stereo not drawn), the growth was 111%.

As for `CCCCn1c(-c2ccc(-c3nc(-c4ccc(Cl)cc4)no3)cc2)nc(-c2ccccc2)c1-c1ccccc1`, the growth is 93.4%.

On to `CCc1ccccc1-n1c(N)c(C#N)c(-c2ccc(Cl)cc2)c(C#N)c1=O`, for which the growth was 110%.

As for `Cc1ccc(/C=N\NC(=O)c2[nH]c3ccc(F)cc3c2-c2ccccc2)cc1`, the growth is -2.21% (active).

Consider `COc1ccc(/C=C/c2c(C(=O)/C=C/c3ccc(C(F)(F)F)cc3)c(C)nc3ccccc23)cc1`, for which the growth is -81% (active).

`Cc1c(C(=O)/C=C/Nc2c(Cl)cc(S(N)(=O)=O)cc2Cl)sc2nc3ccccc3n12`: the growth is 107%.

As for `CC(=O)N1N=C(c2ccc(Nc3nc(Nc4ccc(F)cc4)nc(Nc4ccc(Cl)cc4)n3)cc2)CC1c1ccc(Cl)cc1` (stereo not drawn), the growth was 111%.

As to `COc1ccccc1/C=C1\Oc2cc(OCCN3CCC(Cc4ccccc4)CC3)ccc2C1=O`, the growth was 102%.

`Cc1nc2ccccc2c(/C=C/c2ccccc2)c1C(=O)/C=C/c1ccc(C(F)(F)F)cc1`: the growth is -88.7% (active).

`Cc1[nH]c(C(=O)Nc2ccc(C(=O)N3CCNCC3)cc2OC(C)C)c(Cl)c1Cl`: the growth was 68.1%.

For `CN1C(=O)N(C)C2Nn3c(s/c(=C\c4ccccc4)c3=O)=NC21` (stereo not drawn), the growth was 106%.

Consider `COc1ccc([C@H]2c3cc(OC)c(OC)cc3C=C(C=O)C2CO)cc1OC` (stereo partly drawn), for which the growth was 61.9%.

Take `O=c1n(Cc2ccc3ccccc3c2)ccn1Cc1ccc2ccccc2c1`: the growth is 100%.

For the compound `N/C(=N\c1nc2ccccc2s1)NC(=O)Nc1cccc2ccccc12`, the growth is 23.2%.

In the case of `O=C(N=c1oc2ccccc2cc1-c1cc2ccccc2[nH]1)Nc1ccc(Cl)cc1`, the growth is 99.2%.

Regarding `Fc1cc(-c2nnc3sc(-c4ccc(Cl)cc4Cl)nn23)c(Cl)cc1Cl`, the growth is 92.7%.

`CSc1ccc2c(c1)c(CCN)c(C)n2Cc1ccc(Cl)c(Cl)c1`: the growth is -89.4% (active).

With `OC(c1ccccc1)C(NC(Cc1ccccc1)c1ccccc1)c1ccccc1` (stereo not drawn), the growth is 98.7%.

`O=C(/C=C/c1ccc([N+](=O)[O-])o1)NNC(=O)c1cc2ccccc2cc1O`: the growth is 11.7%.

For the compound `CCCCCCCCCCCCCCCCCCOc1ccccc1CC(=O)OCC[N+](CC)(CC)CC`, the growth is 33.9%.

Turning to `Cc1c(C(=O)NCCN2CCOCC2)cn2ncnc(Oc3ccc(NC(=O)Nc4ccc(Cl)c(C(F)(F)F)c4)cc3)c12`, the growth is 42.3%.

For the compound `Cc1ccc2c(n1)C(=O)C(Cl)=C(Nc1ccccc1C(C)C)C2=O`, the growth is 63.2%.

With `Nc1cc2c(cc1Br)-c1cc(Cl)ccc1C2=O`, the growth was 107%.

Turning to `Cc1nn(-c2ccccc2)c2c1N=c1s/c(=C\c3ccc(C(F)(F)F)cc3)c(=O)n1CN2`, the growth was 117%.

As for `COc1ccc2c(c1)/C(=C/c1sc(=S)n(Cc3ccco3)c1O)C=N2`, the growth is 33.5%.

As for `COc1nc2ccccc2cc1-c1nc2c(cnn2-c2ccccc2)c(=O)[nH]1`, the growth was 61%.

With `Cc1[nH]c(C(=O)Nc2ccc(C(=O)NCCN)cc2OC(C)C)c(Cl)c1Cl`, the growth is 33.8%.

`CC(C)c1cc(C(C)C)c(S(=O)(=O)Oc2ccc(NC(=O)c3ccc(Cl)cc3)cc2)c(C(C)C)c1`: the growth is 43.7%.

Take `CN1C(=O)CNC(=O)[C@H](NC(=O)c2nc3ccccc3cc2O)CSSC[C@H]1C(=O)NCCCc1nc2ccccc2cc1O`: the growth was 42.3%.

Take `O=S(=O)(Nc1ccc(-c2nc(-c3cccc(OCCN4CCOCC4)c3)c(-c3ccnc(Br)c3)[nH]2)cc1)c1ccccc1`: the growth is 59.5%.

As for `COc1ccc(-c2cc3c4c(nc5ccccc5c4c2)CC(c2cc(OC)c(OC)c(OC)c2)O3)cc1` (stereo not drawn), the growth is 35.4%.

As for `COc1ccc(/C=N/Nc2cc(=O)[nH]c3ccc(Cl)cc23)cc1`, the growth was 64.7%.

With `COc1ccc(S(=O)(=O)n2c3ccccc3n3ncc(-c4nnc(C)o4)c23)cc1`, the growth was 22.8%.

With `CCc1cccc2c3c(sc12)C(c1ccc(Cl)cc1)C(C#N)=C(N)O3` (stereo not drawn), the growth is 19.3%.

Regarding `Clc1ccc(C(/C=C/c2sc(Cl)nc2Cl)=N/Nc2cc(Cl)cc(Cl)c2)cc1`, the growth is 112%.

As to `NCCCNc1nc2ccccc2c2c(=O)c3cc(OC(F)(F)F)ccc3sc12`, the growth was -10.7% (active).

`Cc1cc(-c2cc(C)c(N)cc2C)c(C)cc1N`: the growth is 121%.

For `O=C(Nc1ccc(F)cc1F)c1cc(F)ccc1O`, the growth was 21.9%.
